# Compound activity: PubChem BioAssay, National Center for Advancing Translational Sciences (NCATS)
# DT40 TDP1 no CPT: qHTS for Inhibitors of human tyrosyl-DNA phosphodiesterase 1 (TDP1): qHTS in cells in absence of CPT | DT40 Tdp1-/- hTDP1 cells, no CPT, ATP luminescence, 48 h | Potency, µM (highest dose often 46.2 µM), actives largely listed as inhibitors | 15% of 420,000 active; note: nearly all actives have a fitted effect of over 55% in size
#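 Stably hTDP1-transfected Tdp1-null chicken DT40 cells were treated with library compounds minus camptothecin and grown for at least 48 hr at 37 °C, after which cellular ATP was quantified by luminescence.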
# DT40 TDP1 CPT: qHTS for Inhibitors of human tyrosyl-DNA phosphodiesterase 1 (TDP1): qHTS in cells in presence of CPT; chicken DT40 Tdp1-/-;hTDP1 cells + 20 nM CPT, ATP luminescence, 48 h; Potency, µM (highest dose often 46.2 µM), usual class: inhibitors; 12% of 420,000 active; AID 686979, 2013; note: nearly all actives have a fitted effect of over 55% in size
#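 Cell growth measured by CellTiter-Glo luminescence after a minimum 48 h, 37 C compound exposure with 20 nM CPT in Tdp1-knockout DT40 cells stably expressing hTDP1, seeded 400/well; qHTS titration format.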
# IL1B secr inh: qHTS for Inhibitors of Inflammasome Signaling: IL-1-beta AlphaLISA Primary Screen | THP-1 LPS/ATP IL-1B secretion, AlphaLISA, 16 h; hits give low values | activity change, % at 57.5 µM | 4.7% of 360,000 active | AID 743279, 2014; in the data active = activity change below about -50%; inconclusive = mostly about -30% to -49%
#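 Secreted IL-1B measured by AlphaLISA bead assay after 16 h compound exposure of THP-1 cells; compounds (final up to 57.5 uM) added 1 h before LPS (250 ng/mL) and ATP (1.25 mM) stimulation; lower signal means less secretion.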
# HT1080-NT tox: qHTS for induction of synthetic lethality in tumor cells producing 2HG: qHTS for the HT-1080-NT fibrosarcoma cell line. Potency, µM (highest dose often 46.1 µM), actives largely listed as cytotoxic. AID 686970, 2013. 1.6% of 360,000 active. HT-1080-NT fibrosarcoma viability, CellTiter-Glo ATP luminescence, 48 h;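 note: NT is the 2HG producing partner of a matched IDH1 knockdown line; nearly all actives have a fitted effect of over 55% in size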
#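 HT-1080-NT fibrosarcoma cells (2HG-overproducing), 750 cells/well in RPMI with 5% FBS, dosed after 2 h and incubated 48 h at 37C. CellTiter-Glo luminescence normalized to DMSO and no-cell wells; concentration-response curves fitted and classed.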
# HT1080 IDH1KD tx: qHTS for induction of synthetic lethality in tumor cells producing 2HG: qHTS for the HT-1080-IDH1KD cell line | Potency, µM (highest dose often 46.1 µM), usual class: cytotoxic | 2% of 360,000 active | HT-1080 IDH1 knockdown viability, ATP luminescence, 48 h | AID 686971, 2013
#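 Using the IDH1-knockdown HT-1080 line run in the same batch and compound series as the NT line, viability after 48 h at 37 °C was determined by CellTiter-Glo luminescence and expressed as % activity.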
# Numbers stand for hits; 0 = inactive; ? = inconclusive; - = no result given; [ ] = dose if it differs, or a comment. Hits are enriched below; roughly 19% of the tested compounds scored in any of these assays. Unless noted, calls come from the whole dose curve; as a rule, active = well fitted curve in the direction sought with a large enough effect; inconclusive = small, poorly fitted or top-dose-only effect, or another doubt; inactive = no such curve, though single readings can be large; an effect the other way counts as inactive or inconclusive.
SMILES,DT40 TDP1 no CPT,DT40 TDP1 CPT,IL1B secr inh,HT1080-NT tox,HT1080 IDH1KD tx
N#CCSc1nnc(Cc2cccc3ccccc23)n1C1CCCCC1,0,0,-64.8,0,0
COCCCNC(=O)CSc1nc2cc(C(=O)NCCOC)ccc2c(=O)n1Cc1ccc2c(c1)OCO2,0,0,0,0,0
COc1ccc(N2CCN(C(=O)c3cccn4c(=O)c5ccc(Cl)cc5nc34)CC2)cc1,0,0,-,-,-
Cc1ccc(C)c(C(=O)CSc2nnnn2-c2cccnc2)c1,16.4µM,0,0,0,0
CCOC(=O)C1(CCOc2ccccc2)CCN(Cc2cccc(OC)c2OC)CC1,21µM,?,-88,?,?
Cc1ccc(-c2nc3cccnc3s2)cc1NC(=O)C(C)C,0,0,-,-,-
O=C(/C=C/c1ccccc1)c1cccs1,9.4µM,6.7µM,-,-,-
COc1cc(OC)cc(C(=O)NCC(=O)OCC(=O)N2CC(C)CC(C)C2)c1 (stereo not drawn),0,0,0,0,0
Cc1c(C(=O)NCc2ccc(C(F)(F)F)cc2)sc(=O)n1Cc1ccc(S(=O)(=O)N(C)C)cc1,23µM,23µM,0,0,0
COc1ccc(C2CC(=O)c3c(C)nc(N4CCN(Cc5ccccc5)CC4)nc3C2)cc1OC (stereo not drawn),13µM,12µM,0,0,0
O=C(c1cn(C2CCCN(Cc3cc(Cl)ccc3O)C2)nn1)N1CCCCC1 (stereo not drawn),0,0[9.04 µM],-,-,-
NC(=S)N/N=C1\CCSc2ccc(Cl)cc21,18.4µM,20.6µM,0,0,0
CCNC(=S)NNC(=O)c1ccc(OC)cc1,0,0,0,0,0
O=C1N/C(=N/N=C/c2ccc(O)cc2)SC1Cc1ccccc1 (stereo not drawn),0,0,0,0,0
COc1ccc(SCc2cc(=O)c3cc(Cl)ccc3[nH]2)cc1,3.66µM,20.6µM,-,-,-
O=C(c1ccc2ccccc2c1)C1CCCN(C(=O)c2cccnc2)C1 (stereo not drawn),15µM,16µM,0,0,0
CCOC(=O)C1(CCOc2ccccc2)CCN(C(=O)c2ccc(-n3cccn3)cc2)CC1,21µM,?,0,0,?
CN(CC(=O)Nc1ccc(Cl)c(Cl)c1)C(=O)c1ccccc1SCC(=O)N1CCCC1,23µM,?,0,0,0
O=C(CCCC(=O)N1CCN(c2ccc([N+](=O)[O-])cc2)CC1)c1ccccc1,10µM,?,?,0,0
O=C(Nc1ccc(N2CCCC2)c(Cl)c1)c1ccc2c(c1)OCCO2,20.6µM,?,-64.2,0,0
Cn1c(=O)c2c(ncn2Cc2ccc(Cl)c(Cl)c2)n(C)c1=O,12µM,23µM,0,0,0
COc1ccc(S(=O)(=O)N(C)c2ccc(C(=O)N3CCCCC3)cc2)cc1,15µM,?,0,0,0
CCN(CC(=O)Nc1c(F)cccc1F)C(=O)Cc1ccc2c(c1)CCC2,0,0,0,0,0
CCCN(CC(=O)Nc1cc(Cl)ccc1Cl)C(=O)/C=C/c1cc(OC)ccc1OC,?,?,0,0,0
CC(C)(C)c1ccc(/C=C/C(=O)c2ccc(NC3=NCCCS3)cc2)cc1,?,23µM,-100,?,?
SMILES,DT40 TDP1 no CPT,DT40 TDP1 CPT,IL1B secr inh,HT1080-NT tox,HT1080 IDH1KD tx
Cc1c(Cc2ccc3c(c2)OCO3)sc(NC(=O)c2ccc3ccccc3c2)c1C(N)=O,?,?,0,0,0
COc1ccc(Cn2c(C3CC3)nc3ccc(NC(=O)c4cccnc4)cc3c2=O)cc1,10.3µM,7.31µM,-70.1,10.3µM,10.3µM
CCC(CC)C(C(=O)NCc1ccccc1)N1CCN(c2cccc(C)c2C)CC1 (stereo not drawn),5.8µM,6.51µM,0,0,0
COc1ccc(CC(=O)N2CCc3cc(OC)c(OC)cc3C2COc2ccc3c(C)cc(=O)oc3c2)cc1OC (stereo not drawn),0,0,-,-,-
Cc1ccc(-c2cc(C(=O)N/N=C/C(Br)=C/c3ccccc3)n[nH]2)o1,10.3µM,11.6µM,?,20.6µM,20.6µM
Cc1nc2ccc(NC(=O)c3nn(C(C)C)c(=O)c4ccccc34)cc2s1,?,?,0,0,0
O=C(Nc1cccc(-c2nc3ccccc3s2)c1)c1cc(=O)c2ccccc2o1,2.1µM,?,0,0,0
C[n+]1c2n(c3ccccc31)N=C(c1cc(C(C)(C)C)c(O)c(C(C)(C)C)c1)CS2,2.59µM,4.11µM,-100.3,23.1µM,7.31µM
CCn1c(C)nc2cc(C(=O)N/N=C/c3cccc(OC)c3O)ccc21,?,?,0,0,?
Cc1cccc(NC(=O)CCc2ccccc2)c1C,0,0,0,0,0
CCN(CC)C(=O)C1=C(C)N(Cc2ccc(OC)cc2)C(=O)C(CC(=O)NCc2cccc3ccccc23)C1 (stereo not drawn),23.1µM,?,0,0,0
Cc1nn(-c2ccccc2)c2[nH]c(=O)c(CNCCN3CCOCC3)cc12,0,0,0,0,0
CCOc1cc(OCC)cc(C(=O)N2CCC[C@H]2C(=O)N2CCC[C@H]2C(=O)N(C)Cc2ccccc2)c1,0.16µM,0,0,0,0
CC1CCCN(S(=O)(=O)c2ccc3c(c2)CCN3C(=O)CCC(=O)O)C1 (stereo not drawn),0,0,-,-,-
Nc1nc(SCC(=O)c2c(N)n(C3CC3)c(=O)[nH]c2=O)n[nH]1,0,0,0,0,0
COc1ncnc(OC)c1S(=O)(=O)Nc1ccc(C(F)(F)F)cc1,0,0,0,0,0
COc1cccc(CNC(=O)c2[nH]c3cc(C)ccc3c2Sc2ccccc2)c1,15µM,?,-,-,-
COC(=O)c1ccccc1NS(=O)(=O)c1cn(C)c(=O)n(C)c1=O,0,0,0,0,0
COc1ccc(CN(Cc2ccccc2)C(=O)c2ccncc2)cc1COc1ccc(NC(C)=O)cc1,11.2µM,?,-,0,0
